Calls of active or inactive are those of the source.
Legend:
[1] = binders of probe aFSTL3 on microarray, primary screen, stem cell growth factor project, biochemical, small-molecule microarray, fluorescence 635/667 (AID 1064); settings: higher = more signal;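 further: measures binding of the biotinylated anti-FSTL3 antibody to printed compounds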
[2] = binders from COS7 lysate, DM2A8 probe, primary screen, torsin A project, cell lysate, small-molecule microarray, fluorescence 635/667 (AID 1065); settings: higher = more signal, COS7 lysate expressing mutant human TOR1A
[3] = binders of probe aFGF2 on microarray, primary screen, stem cell growth factor project, biochemical, small-molecule microarray, fluorescence 635/667 (AID 1067); settings: higher = more signal;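 further: measures binding of biotinylated aFGF2 protein to printed compounds on slides; z-score merges feature fluorescence and signal-to-noise across triplicate slides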
[4] = binders of probe aFGF10 on microarray, primary screen, stem cell growth factor project, biochemical, small-molecule microarray, fluorescence 635/667 (AID 1071); settings: higher = more signal;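 further: score merges 667 nm spot intensity and signal to noise from triplicate slides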
[5] = target: Neurogenic locus notch homolog protein 2 (Homo sapiens) (UniProt Q04721); experiment: Notch2 binders on small-molecule microarrays, primary screen, biochemical, small-molecule microarray, 635 nm fluorescence, stem cell growth factors (AID 1073); settings: Notch2 binding, higher = more signal
[6] = target: Pro-neuregulin-1, membrane-bound isoform (Homo sapiens) (UniProt Q02297); experiment: NRG1 binders on small-molecule microarrays, primary screen, psychiatric disease protein project, biochemical, small-molecule microarray, fluorescence 635/667 (AID 1075); settings: NRG1 binding, 635 nm fluorescence, higher = more signal;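 further: score combines 667 nm spot fluorescence with signal to noise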
[7] = tested on: Neuregulin-1 EGF-like domain; experiment: binders of neuregulin-1 EGF-like domain, primary screen, biochemical, small-molecule microarray, 635 nm fluorescence (AID 1081); settings: small-molecule microarray binding, higher = more signal;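 further: binding of the protein to compounds printed on small-molecule microarray slides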
[8] = FRG1 promoter luciferase signal modulators, primary screen, FRG1 inhibition for FSHD, cell-based, C2C12 myotubes, firefly/Renilla luciferase, luminescence (AID 1084); settings: higher = more signal, called active from +8 up or from −8 down
[9] = binders of probe aFST on microarray, primary screen, stem cell growth factor project, biochemical, small-molecule microarray, fluorescence 635/667 (AID 1086); settings: higher = more signal;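 further: score merges 667 nm fluorescence with signal-to-noise of each printed compound spot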
[10] = binders of probe aHhip on microarray, primary screen, stem cell growth factor project, biochemical, small-molecule microarray, fluorescence 635/667 (AID 1087); settings: higher = more signal;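 further: score merges spot fluorescence at 667nm with spot signal to noise ratio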

Pro-neuregulin-1, membrane-bound isoform (Homo sapiens), sequence (Q02297 whole entry, looked up, the tested form may be a part, canonical isoform): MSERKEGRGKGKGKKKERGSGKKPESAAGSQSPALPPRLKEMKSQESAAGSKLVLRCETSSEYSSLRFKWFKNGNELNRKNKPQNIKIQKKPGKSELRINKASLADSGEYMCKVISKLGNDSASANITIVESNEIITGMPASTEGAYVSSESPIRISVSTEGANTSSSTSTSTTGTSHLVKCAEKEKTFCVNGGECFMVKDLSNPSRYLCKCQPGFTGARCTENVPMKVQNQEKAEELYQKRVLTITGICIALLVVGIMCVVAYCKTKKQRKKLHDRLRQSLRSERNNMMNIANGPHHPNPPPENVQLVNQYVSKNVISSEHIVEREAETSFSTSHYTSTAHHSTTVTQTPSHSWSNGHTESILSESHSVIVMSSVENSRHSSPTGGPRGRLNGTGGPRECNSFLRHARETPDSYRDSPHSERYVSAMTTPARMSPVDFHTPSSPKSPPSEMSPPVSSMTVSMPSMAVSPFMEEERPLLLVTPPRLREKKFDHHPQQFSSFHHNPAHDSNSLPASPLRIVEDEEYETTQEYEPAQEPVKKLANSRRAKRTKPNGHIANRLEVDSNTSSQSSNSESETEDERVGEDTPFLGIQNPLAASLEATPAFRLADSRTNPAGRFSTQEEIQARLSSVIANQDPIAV
Neurogenic locus notch homolog protein 2 (Homo sapiens), sequence (Q04721 whole entry, looked up, canonical isoform): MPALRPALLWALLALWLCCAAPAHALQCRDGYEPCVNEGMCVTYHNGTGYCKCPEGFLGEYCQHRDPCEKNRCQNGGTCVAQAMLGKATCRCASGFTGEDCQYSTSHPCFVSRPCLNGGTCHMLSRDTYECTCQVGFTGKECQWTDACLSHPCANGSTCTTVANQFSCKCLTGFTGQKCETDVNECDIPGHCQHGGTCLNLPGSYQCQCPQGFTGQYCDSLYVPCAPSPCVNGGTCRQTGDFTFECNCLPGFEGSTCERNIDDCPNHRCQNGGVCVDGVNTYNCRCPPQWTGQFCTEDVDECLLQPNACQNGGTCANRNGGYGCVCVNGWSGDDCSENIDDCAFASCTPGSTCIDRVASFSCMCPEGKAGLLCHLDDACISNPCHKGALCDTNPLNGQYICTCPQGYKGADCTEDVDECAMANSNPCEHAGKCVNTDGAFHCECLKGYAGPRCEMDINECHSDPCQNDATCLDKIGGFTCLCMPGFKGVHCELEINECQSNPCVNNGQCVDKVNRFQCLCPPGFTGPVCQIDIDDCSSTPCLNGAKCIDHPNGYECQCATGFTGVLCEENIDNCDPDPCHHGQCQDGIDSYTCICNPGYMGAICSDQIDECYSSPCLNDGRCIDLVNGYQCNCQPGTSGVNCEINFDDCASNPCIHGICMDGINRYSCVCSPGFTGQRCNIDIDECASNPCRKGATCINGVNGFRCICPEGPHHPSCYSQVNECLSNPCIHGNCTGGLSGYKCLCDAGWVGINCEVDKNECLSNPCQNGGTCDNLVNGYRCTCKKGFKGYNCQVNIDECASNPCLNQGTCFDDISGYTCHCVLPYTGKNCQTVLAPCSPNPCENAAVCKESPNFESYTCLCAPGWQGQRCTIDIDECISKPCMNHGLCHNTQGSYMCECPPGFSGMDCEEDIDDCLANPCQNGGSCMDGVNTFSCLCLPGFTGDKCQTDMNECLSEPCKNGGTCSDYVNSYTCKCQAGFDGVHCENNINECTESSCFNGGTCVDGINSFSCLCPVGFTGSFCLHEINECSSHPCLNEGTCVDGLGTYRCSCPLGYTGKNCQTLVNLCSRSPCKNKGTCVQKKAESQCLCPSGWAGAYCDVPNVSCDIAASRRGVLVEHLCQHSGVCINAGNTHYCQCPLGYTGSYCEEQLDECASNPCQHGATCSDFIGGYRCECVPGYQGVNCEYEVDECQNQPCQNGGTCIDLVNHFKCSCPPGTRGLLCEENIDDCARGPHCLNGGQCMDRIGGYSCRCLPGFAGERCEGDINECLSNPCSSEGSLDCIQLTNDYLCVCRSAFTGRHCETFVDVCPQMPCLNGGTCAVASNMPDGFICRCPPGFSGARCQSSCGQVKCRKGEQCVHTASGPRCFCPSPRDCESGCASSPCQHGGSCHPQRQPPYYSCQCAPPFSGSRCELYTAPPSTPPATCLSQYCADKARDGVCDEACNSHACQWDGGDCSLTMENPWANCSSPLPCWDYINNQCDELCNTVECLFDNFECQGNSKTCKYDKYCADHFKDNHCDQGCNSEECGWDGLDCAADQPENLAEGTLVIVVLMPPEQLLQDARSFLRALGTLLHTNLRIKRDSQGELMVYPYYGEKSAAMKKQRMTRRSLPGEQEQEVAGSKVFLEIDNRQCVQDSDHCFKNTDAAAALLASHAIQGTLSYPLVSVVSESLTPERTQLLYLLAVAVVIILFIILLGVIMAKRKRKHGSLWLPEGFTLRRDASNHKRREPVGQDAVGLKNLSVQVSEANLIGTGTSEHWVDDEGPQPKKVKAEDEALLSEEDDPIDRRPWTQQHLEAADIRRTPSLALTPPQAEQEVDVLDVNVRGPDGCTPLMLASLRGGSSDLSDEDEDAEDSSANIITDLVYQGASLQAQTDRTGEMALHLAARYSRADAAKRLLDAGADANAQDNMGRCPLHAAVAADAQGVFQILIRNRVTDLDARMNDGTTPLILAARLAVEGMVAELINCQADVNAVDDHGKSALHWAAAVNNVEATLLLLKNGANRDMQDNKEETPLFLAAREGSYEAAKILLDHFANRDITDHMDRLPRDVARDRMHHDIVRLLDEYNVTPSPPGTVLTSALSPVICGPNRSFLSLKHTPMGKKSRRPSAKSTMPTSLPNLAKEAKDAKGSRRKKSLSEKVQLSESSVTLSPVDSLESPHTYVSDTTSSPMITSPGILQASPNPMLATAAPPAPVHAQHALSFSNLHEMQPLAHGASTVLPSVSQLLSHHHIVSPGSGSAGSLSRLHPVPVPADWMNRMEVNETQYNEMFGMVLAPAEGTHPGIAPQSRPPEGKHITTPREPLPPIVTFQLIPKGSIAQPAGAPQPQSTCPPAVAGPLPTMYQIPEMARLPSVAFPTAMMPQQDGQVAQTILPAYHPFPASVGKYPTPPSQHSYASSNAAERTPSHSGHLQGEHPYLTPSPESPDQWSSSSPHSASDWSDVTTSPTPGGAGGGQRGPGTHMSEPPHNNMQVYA

Compound	composite z-score [1]	composite z-score [2]	composite z-score [3]	composite z-score [4]	composite z-score [5]	composite z-score [6]	composite z-score [7]	z-score [8]	composite z-score [9]	composite z-score [10]
COC(=O)C1(C)C=C2C(=C(c3ccccc3)C(=O)C2C)CN1 (stereo not given)	0.84	0.0679	-0.0535	-0.18	-0.167	1.96	0.691	2.35 (inactive)	0.313	0.23
COC(=O)[C@@H]1CCCN1C(=O)[C@@H](C)CO	-0.527	0.431	-0.137	0.467	0.693	0.346	1.03	1.66 (inactive)	0.162	0.154
NCCCCCNC(=O)[C@@H]1C[C@@H]2C(=O)N3CCC[C@H]3C(=O)N2[C@@H]1c1cccc(OCCO)c1	2.37	2.1	0.103	0.349	0.185	1.86	1.26	0.76 (inactive)	1.68	0.309
CCOC(=O)NN=C1C[C@@H](O)[C@@H](O)[C@@H]2[C@@H]3C(=O)N(CC)C(=O)[C@@H]3CC[C@@H]12	-0.415	0.377	-0.0355	0.72	0.797	-0.008	0.672	0.323 (inactive)	0.713	-0.201
CCN1C(=O)[C@H]2[C@H]3[C@H](O)C=CC(=O)[C@@H]3CC[C@H]2C1=O	-0.456	0.236	-0.0744	0.393	0.602	-0.132	0.226	0.669 (inactive)	0.243	0.312
CC(CCN1CCc2nc(-c3ccccc3)c(-c3ccccc3)cc2C1)=NOC(C)CN1CCCCc2nc(C)c(C)cc21 (stereo not given)	-0.16	-0.0309	-0.0398	0.476	0.519	0.657	0.885	1.1 (inactive)	0.465	0.115
CCN1C(=O)[C@H]2[C@H]3[C@H](O)[C@H](O)CC(=NOCc4ccccc4)[C@H]3CC[C@H]2C1=O	-0.5	0.391	-0.116	0.611	0.262	-0.0759	-0.0363	0.273 (inactive)	0.214	-0.226
CC(C)(C)OC(=O)CC[C@]1(C(=O)NCc2ccccc2)N=C(c2ccc(OCCCO)cc2)O[C@H]1c1ccccc1	0.0895	0.8	-0.0036	1	0.979	1.94	1.23	-2.08 (inactive)	1.04	-0.0645
O=C1[C@H]2[C@H]3[C@H](O)[C@H](O)CC(=NO[C@@H]4O[C@H](CO)[C@@H](O)[C@H](O)[C@H]4O)[C@H]3CC[C@H]2C(=O)N1Cc1ccc2c(c1)OCO2	0.606	1.53	-0.104	-0.103	-0.475	0.266	0.592	-0.0585 (inactive)	0.319	-0.132
c1ccc(C2NCCc3c2[nH]c2ccccc32)cc1 (stereo not given)	0.136	0.548	0.0183	0.0913	-0.443	0.464	0.233	-0.151 (inactive)	-0.16	-0.128
COc1ccccc1CN1C(=O)c2ccccc2[C@@H](C(=O)NCC(F)(F)F)[C@@H]1c1ccc(CO)cc1	-0.271	0.683	-0.0829	0.0992	0.654	1.17	1.39	-3 (inactive)	0.19	-0.0994
O=C(NN=C1C[C@@H](O)[C@@H](O)[C@@H]2[C@@H]3C(=O)N(c4ccc(F)cc4F)C(=O)[C@@H]3CC[C@@H]12)OCc1ccccc1	-0.105	0.361	-0.0845	0.215	0.283	0.113	-0.882	0.228 (inactive)	0.51	-0.0672
CN1C(=O)[C@@]2(CCC(=O)OC(C)(C)C)N=C(c3ccc(OCCCO)cc3)O[C@H]2c2ccccc21	-0.195	0.756	-0.0948	0.124	0.244	0.859	1.13	-0.105 (inactive)	0.183	-0.186
COC(=O)CC=C[C@@H](C)[C@@H](C=NO[C@@H](C)c1cc(-c2c(C)cc(C)cc2C)no1)OC	1.46	-1.99	-0.159	-0.806	-1.69	-0.674	-0.714	0.8 (inactive)	-0.358	-0.0672
C=C(/C(=C/C[C@H](OC(=O)c1ccncc1)c1ccc(OCCO)cc1)c1cnc2ccccc2c1)C(C)C	-0.185	0.727	-0.047	1.09	1.29	0.7	1.13	1.66 (inactive)	0.552	-0.0296
C[C@H]1Cc2c(-c3ccccc3)nc3c(c2CO1)CN(CCOc1ccccc1)CC3	-0.635	0.568	-0.113	0.739	1.41	0.135	0.991	0.53 (inactive)	0.307	-0.0708
CC(C)=C1C(=O)C(c2ccccc2)=C2CN3C(=O)N(CCc4ccccc4)C(=O)[C@]3(Cc3ccc(F)cc3)[C@H]21	0.565	-0.65	0.0547	-0.247	-1.09	1.3	0.134	-0.0896 (inactive)	0.841	0.0722
CC1CC/C=C\[C@H]2OC34C=CCN(C(C)C)C(=O)[C@H]3N(CCCO)C(=O)[C@@H]4C2C(=O)O1 (stereo not given in full)	0.456	1.1	-0.175	0.245	-0.673	1.19	0.866	-0.345 (inactive)	-0.5	0.214
CC(C)NC(=O)[C@@]1(c2ccc([N+](=O)[O-])cc2)CC(=O)N(CC23CC4CC(CC(C4)C2)C3)[C@@H]1c1ccc(CO)cc1I	0.765	0.0289	0.11	0.252	0.931	0.607	0.964	-3.71 (inactive)	0.481	-0.0645
CCN1C(=O)[C@H]2[C@H]3[C@H](O)[C@H](O)CC(=NO[C@@H]4O[C@H](CO)[C@@H](O)[C@H](O)[C@H]4O)[C@@H]3CC[C@H]2C1=O	-0.0837	0.0566	-0.211	-0.078	-1.21	0.485	-1.11	0.183 (inactive)	-0.402	0.354
CC(=O)OC[C@H]1O[C@H](CCON=C[C@@H](C)[C@H](OCc2ccccc2)C(C)C)C=C[C@@H]1OC(C)=O	-0.567	0.57	-0.101	0.114	-0.113	-0.114	-0.339	0.447 (inactive)	0.0538	0.312
CC=CC1=C(CO)[C@H](O)[C@H]2O[C@H]2[C@H]1O	-0.659	0.253	-0.027	0.166	-0.0482	-0.157	0.583	-0.0975 (inactive)	-0.191	0.0881
O=C(NN=C1C[C@@H](O)[C@@H](O)[C@@H]2[C@@H]3C(=O)N(c4cccc(Oc5ccccc5)c4)C(=O)[C@@H]3CC[C@H]12)OCc1ccccc1	-0.0678	0.249	-0.101	0.0108	0.176	0.301	-0.533	0.723 (inactive)	0.182	-0.249
Cc1ccc(C2CC=C(C(=O)O)CN2S(=O)(=O)c2ccc(C)cc2)cc1 (stereo not given)	0.004	0.157	-0.0258	0.0852	0.677	1.97	0.937	-2.06 (inactive)	0.374	0.0749
C[C@@H](c1ccccc1)N1C(=O)[C@H]2[C@H]3[C@H](O)[C@H](O)CC(=NNC(=O)OCc4ccccc4)[C@H]3CC[C@H]2C1=O	0.512	0.16	-0.129	0.201	0.382	-0.207	-0.451	0.0168 (inactive)	0.366	-0.236
COC(=O)[C@H]1COC(c2ccc(OCCCO)cc2)=N1	0.971	-0.354	-0.0425	-0.576	0.115	-0.0556	0.207	0.97 (inactive)	0.179	-0.0618

Source: PubChem BioAssay
